Tests used:
[1] = molecular target: Dual specificity protein kinase CLK3 (Homo sapiens) (UniProt P49761); conditions: at 1 µM;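 note: each value is the mean inhibition of CLK3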
[2] = molecular target: Dual specificity tyrosine-phosphorylation-regulated kinase 1A (Homo sapiens) (UniProt Q13627); conditions: at 0.1 µM
[3] = molecular target: Dual specificity tyrosine-phosphorylation-regulated kinase 1A (Homo sapiens) (UniProt Q13627); conditions: at 1 µM
[4] = molecular target: Dual specificity tyrosine-phosphorylation-regulated kinase 1B (Homo sapiens) (UniProt Q9Y463); conditions: at 0.1 µM
Dual specificity tyrosine-phosphorylation-regulated kinase 1B (Homo sapiens), sequence (Q9Y463 whole entry, looked up): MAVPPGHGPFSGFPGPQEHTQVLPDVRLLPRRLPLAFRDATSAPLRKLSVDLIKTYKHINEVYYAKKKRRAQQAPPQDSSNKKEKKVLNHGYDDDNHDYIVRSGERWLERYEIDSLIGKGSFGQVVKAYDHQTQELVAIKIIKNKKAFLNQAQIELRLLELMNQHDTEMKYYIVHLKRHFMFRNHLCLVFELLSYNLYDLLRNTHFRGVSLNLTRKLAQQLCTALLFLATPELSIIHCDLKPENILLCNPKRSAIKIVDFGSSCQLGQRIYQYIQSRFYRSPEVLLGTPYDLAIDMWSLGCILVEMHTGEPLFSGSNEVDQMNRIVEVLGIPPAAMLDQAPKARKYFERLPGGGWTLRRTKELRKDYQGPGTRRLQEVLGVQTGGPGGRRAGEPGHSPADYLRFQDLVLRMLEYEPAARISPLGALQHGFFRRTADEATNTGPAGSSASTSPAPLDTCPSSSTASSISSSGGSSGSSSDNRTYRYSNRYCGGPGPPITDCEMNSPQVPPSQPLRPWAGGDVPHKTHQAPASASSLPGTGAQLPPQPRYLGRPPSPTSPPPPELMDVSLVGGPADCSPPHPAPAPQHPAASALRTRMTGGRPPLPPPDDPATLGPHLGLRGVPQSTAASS

[5] = molecular target: Dual specificity tyrosine-phosphorylation-regulated kinase 1B (Homo sapiens) (UniProt Q9Y463); conditions: at 1 µM
[6] = molecular target: T1, Dual specificity tyrosine-phosphorylation-regulated kinase 2 (Homo sapiens) (UniProt Q92630); conditions: at 0.1 µM
T1 sequence (whole entry): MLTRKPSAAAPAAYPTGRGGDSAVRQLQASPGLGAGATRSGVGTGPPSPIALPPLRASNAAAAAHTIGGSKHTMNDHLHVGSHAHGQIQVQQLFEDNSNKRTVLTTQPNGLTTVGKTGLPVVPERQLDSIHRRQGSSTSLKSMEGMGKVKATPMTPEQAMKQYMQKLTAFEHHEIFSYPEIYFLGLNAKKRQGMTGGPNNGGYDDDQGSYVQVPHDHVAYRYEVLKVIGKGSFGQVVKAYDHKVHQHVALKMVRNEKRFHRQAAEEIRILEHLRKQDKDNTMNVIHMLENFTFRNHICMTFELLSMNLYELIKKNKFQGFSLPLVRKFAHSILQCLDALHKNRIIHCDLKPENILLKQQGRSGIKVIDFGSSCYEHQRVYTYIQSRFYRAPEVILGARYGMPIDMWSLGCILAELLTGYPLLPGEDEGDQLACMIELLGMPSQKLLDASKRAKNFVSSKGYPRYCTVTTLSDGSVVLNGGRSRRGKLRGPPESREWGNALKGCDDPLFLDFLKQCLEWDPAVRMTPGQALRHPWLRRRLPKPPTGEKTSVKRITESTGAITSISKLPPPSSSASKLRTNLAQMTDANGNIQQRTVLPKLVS

[7] = molecular target: T1, Dual specificity tyrosine-phosphorylation-regulated kinase 2 (Homo sapiens); conditions: at 1 µM
[8] = molecular target: Glycogen synthase kinase-3 alpha (Homo sapiens) (UniProt P49840); conditions: at 0.1 µM
Glycogen synthase kinase-3 alpha (Homo sapiens), sequence (P49840 2-483 limits assumed): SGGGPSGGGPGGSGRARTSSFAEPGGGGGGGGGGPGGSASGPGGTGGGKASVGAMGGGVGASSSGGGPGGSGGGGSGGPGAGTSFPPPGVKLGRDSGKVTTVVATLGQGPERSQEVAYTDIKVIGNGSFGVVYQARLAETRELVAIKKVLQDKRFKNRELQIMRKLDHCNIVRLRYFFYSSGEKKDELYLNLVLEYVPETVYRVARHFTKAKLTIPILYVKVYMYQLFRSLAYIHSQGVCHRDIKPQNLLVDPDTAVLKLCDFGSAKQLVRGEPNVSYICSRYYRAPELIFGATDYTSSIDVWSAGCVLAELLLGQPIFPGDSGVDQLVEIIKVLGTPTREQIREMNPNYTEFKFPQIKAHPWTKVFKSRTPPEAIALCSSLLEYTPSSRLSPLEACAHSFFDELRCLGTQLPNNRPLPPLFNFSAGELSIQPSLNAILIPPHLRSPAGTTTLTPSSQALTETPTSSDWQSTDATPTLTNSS

[9] = molecular target: Glycogen synthase kinase-3 alpha (Homo sapiens) (UniProt P49840); conditions: at 1 µM
[10] = molecular target: Glycogen synthase kinase-3 beta (Homo sapiens) (UniProt P49841); conditions: at 0.1 µM
Glycogen synthase kinase-3 beta (Homo sapiens), sequence (P49841 whole entry, looked up): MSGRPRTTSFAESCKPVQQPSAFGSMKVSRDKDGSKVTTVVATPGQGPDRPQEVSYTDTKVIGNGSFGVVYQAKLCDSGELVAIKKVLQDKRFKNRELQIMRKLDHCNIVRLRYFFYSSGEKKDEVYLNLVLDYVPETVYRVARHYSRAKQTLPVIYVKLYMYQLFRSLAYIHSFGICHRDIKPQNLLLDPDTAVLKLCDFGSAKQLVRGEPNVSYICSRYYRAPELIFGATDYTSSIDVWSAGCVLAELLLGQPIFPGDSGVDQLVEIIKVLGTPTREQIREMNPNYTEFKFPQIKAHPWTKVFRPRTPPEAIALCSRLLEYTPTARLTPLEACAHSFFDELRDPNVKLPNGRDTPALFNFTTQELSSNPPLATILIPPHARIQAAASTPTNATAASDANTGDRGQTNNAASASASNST

[11] = molecular target: Glycogen synthase kinase-3 beta (Homo sapiens) (UniProt P49841); conditions: at 1 µM
[12] = molecular target: Homeodomain-interacting protein kinase 1 (Homo sapiens) (UniProt Q86Z02); conditions: at 0.1 µM
Homeodomain-interacting protein kinase 1 (Homo sapiens), sequence (Q86Z02 whole entry, looked up): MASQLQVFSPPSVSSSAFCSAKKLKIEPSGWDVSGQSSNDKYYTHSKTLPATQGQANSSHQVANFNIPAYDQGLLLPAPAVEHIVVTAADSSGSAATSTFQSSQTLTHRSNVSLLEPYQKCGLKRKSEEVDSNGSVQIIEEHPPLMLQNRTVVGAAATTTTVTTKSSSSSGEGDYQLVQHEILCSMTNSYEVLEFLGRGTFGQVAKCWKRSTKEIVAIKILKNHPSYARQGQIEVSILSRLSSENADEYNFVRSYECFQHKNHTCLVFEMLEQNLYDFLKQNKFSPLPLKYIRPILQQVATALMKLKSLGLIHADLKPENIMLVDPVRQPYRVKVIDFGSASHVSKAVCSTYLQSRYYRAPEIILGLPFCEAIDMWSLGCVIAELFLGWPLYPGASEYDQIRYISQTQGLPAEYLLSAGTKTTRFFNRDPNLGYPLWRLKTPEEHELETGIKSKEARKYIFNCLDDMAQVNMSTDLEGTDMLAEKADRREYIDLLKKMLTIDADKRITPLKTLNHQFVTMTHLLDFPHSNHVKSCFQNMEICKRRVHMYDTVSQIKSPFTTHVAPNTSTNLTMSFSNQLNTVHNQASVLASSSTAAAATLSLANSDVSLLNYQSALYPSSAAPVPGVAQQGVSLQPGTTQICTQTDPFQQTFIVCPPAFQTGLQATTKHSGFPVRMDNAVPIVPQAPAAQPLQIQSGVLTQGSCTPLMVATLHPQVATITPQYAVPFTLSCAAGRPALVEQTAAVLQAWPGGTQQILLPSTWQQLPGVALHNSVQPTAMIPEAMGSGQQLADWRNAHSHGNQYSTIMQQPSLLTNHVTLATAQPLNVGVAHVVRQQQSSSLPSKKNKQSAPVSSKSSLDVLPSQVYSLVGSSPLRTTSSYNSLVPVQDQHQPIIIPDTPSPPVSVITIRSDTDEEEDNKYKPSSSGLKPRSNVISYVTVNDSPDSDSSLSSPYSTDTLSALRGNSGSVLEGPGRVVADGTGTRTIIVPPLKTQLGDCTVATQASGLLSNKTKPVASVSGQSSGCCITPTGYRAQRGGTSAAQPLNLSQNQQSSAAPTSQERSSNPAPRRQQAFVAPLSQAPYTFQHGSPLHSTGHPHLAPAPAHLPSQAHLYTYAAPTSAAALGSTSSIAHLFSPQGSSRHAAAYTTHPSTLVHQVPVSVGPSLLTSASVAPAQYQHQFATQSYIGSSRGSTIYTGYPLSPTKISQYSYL

[13] = molecular target: Homeodomain-interacting protein kinase 1 (Homo sapiens) (UniProt Q86Z02); conditions: at 1 µM
[14] = molecular target: T2, Homeodomain-interacting protein kinase 4 (Homo sapiens) (UniProt Q8NE63); conditions: at 0.1 µM
T2 sequence (whole entry): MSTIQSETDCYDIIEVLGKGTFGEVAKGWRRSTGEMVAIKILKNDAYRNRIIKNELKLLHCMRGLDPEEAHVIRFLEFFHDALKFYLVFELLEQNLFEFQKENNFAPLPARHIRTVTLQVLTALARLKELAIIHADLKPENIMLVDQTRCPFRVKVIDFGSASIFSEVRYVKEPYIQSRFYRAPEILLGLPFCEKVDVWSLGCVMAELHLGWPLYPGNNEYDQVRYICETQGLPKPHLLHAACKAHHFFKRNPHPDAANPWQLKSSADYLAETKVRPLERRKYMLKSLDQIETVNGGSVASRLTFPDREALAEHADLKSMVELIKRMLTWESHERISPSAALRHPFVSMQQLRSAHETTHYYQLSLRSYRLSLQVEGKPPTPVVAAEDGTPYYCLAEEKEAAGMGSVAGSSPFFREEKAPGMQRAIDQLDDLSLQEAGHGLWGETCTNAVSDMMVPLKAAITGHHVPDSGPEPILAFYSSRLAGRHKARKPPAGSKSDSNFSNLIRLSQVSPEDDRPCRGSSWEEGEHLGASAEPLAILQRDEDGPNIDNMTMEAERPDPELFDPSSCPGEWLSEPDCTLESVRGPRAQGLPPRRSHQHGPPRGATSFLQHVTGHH

[15] = molecular target: T2, Homeodomain-interacting protein kinase 4 (Homo sapiens); conditions: at 1 µM
[16] = molecular target: Mitogen-activated protein kinase 9 (Homo sapiens) (UniProt P45984); conditions: at 0.1 µM
Mitogen-activated protein kinase 9 (Homo sapiens), sequence (P45984 whole entry, looked up): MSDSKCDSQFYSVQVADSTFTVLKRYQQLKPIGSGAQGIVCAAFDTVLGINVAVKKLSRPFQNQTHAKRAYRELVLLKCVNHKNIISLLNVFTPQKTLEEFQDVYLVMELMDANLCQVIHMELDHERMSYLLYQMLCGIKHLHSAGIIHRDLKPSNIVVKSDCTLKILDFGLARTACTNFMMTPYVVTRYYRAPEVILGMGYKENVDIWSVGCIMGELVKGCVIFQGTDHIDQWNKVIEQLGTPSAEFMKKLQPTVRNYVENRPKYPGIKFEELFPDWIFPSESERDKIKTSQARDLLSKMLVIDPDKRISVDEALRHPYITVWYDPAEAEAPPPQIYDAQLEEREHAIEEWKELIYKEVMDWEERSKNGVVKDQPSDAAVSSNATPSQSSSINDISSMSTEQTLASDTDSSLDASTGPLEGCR

[17] = molecular target: Mitogen-activated protein kinase 9 (Homo sapiens) (UniProt P45984); conditions: at 1 µM
[18] = molecular target: Mitogen-activated protein kinase 1 (Homo sapiens) (UniProt P28482); conditions: at 0.1 µM
Mitogen-activated protein kinase 1 (Homo sapiens), sequence (P28482 whole entry): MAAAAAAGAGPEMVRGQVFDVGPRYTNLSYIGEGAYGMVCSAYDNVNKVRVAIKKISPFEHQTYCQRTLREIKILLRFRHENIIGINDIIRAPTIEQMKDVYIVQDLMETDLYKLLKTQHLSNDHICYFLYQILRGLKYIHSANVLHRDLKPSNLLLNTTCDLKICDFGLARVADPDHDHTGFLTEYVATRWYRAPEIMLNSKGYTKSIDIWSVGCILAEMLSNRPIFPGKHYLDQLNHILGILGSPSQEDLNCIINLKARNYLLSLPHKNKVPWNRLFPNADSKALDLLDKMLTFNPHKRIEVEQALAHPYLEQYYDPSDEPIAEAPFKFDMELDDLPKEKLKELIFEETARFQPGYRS

[19] = molecular target: Mitogen-activated protein kinase 1 (Homo sapiens) (UniProt P28482); conditions: at 1 µM
[20] = molecular target: Mitogen-activated protein kinase 3 (Homo sapiens) (UniProt P27361); conditions: at 0.1 µM;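 note: each value is a mean inhibition figure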
Mitogen-activated protein kinase 3 (Homo sapiens), sequence (P27361 whole entry): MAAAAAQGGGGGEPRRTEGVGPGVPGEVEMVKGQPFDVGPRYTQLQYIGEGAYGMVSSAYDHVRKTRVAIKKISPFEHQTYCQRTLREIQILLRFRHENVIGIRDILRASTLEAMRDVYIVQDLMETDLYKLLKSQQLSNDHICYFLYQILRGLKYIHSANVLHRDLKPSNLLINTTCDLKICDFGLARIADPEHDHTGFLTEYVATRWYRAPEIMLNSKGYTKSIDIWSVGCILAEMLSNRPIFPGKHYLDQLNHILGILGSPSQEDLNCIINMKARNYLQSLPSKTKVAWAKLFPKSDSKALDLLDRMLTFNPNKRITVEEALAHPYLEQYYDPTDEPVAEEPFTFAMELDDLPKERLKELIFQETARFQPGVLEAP

Dual specificity protein kinase CLK3 (Homo sapiens), sequence (P49761 whole entry, looked up): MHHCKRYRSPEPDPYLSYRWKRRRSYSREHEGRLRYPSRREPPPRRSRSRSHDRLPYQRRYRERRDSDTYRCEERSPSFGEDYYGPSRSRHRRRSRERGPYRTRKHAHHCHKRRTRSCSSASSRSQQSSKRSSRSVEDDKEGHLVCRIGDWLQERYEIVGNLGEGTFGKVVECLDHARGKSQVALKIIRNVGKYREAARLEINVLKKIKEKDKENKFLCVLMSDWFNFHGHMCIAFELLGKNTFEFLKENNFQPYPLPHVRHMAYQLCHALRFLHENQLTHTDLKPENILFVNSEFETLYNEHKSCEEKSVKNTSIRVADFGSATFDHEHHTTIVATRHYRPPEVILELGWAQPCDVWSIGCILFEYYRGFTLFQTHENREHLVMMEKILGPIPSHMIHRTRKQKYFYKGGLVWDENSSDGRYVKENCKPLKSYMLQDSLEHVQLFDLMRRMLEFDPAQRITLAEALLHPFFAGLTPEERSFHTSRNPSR

| SMILES | inhibition [1] [%] | inhibition [2] [%] | inhibition [3] [%] | inhibition [4] [%] | inhibition [5] [%] | inhibition [6] [%] | inhibition [7] [%] | inhibition [8] [%] | inhibition [9] [%] | inhibition [10] [%] | inhibition [11] [%] | inhibition [12] [%] | inhibition [13] [%] | inhibition [14] [%] | inhibition [15] [%] | inhibition [16] [%] | inhibition [17] [%] | inhibition [18] [%] | inhibition [19] [%] | inhibition [20] [%] |
| --- | --- | --- | --- | --- | --- | --- | --- | --- | --- | --- | --- | --- | --- | --- | --- | --- | --- | --- | --- | --- |
| COc1cccc(-n2ncc3c(N/N=C/c4ccc(S(C)(=O)=O)cc4)ncnc32)c1 | 13.5 | 23.1 | 64.3 | 9.87 | 47.3 | 14.5 | 24.9 | 72.7 | 80.6 | 70.4 | 79 | 21.4 | 64.3 | 18.3 | 60.6 | 1.92 | 4.9 | 1.63 | 1.93 | 2.27 |
| NS(=O)(=O)c1cccc(Nc2cc(-c3ccc(F)cc3)n[nH]2)c1 | 2.68 | -0.01 | 4.42 | -1.06 | 2.79 | 1.93 | 4.01 | 3.57 | 7.78 | 2.84 | 9.59 | 2.17 | 7.35 | 1.27 | 6.82 | 1.28 | 4.86 | 4.24 | 3.83 | 4.14 |
| c1ccc(Nc2ncc(-c3ccccc3)o2)cc1 | 1.62 | 3.02 | 2.66 | -0.02 | 1.13 | 4.52 | 5.66 | 4.96 | 15.8 | 5.53 | 13.3 | -2.56 | 3.15 | 1.19 | 6.31 | 6.78 | 12.9 | 6.94 | 7.41 | 6.5 |
| NS(=O)(=O)c1ccc(-c2cc3ccncc3cc2OCc2ccccc2)cc1 | 3.69 | 1.26 | 4.84 | 0.97 | 2.12 | 2.46 | 3.11 | 2.45 | 4.95 | 2.08 | 3.98 | 1.69 | 4.62 | 3.58 | 6.62 | 3.39 | 6.21 | 5.32 | 3.37 | 4.03 |
| OCc1ccc(-c2nc(-c3ccccn3)c(-c3ccc4c(c3)OCO4)[nH]2)cc1 | 2.95 | 1.82 | 4.86 | 0.33 | 0.97 | 2.62 | 3.63 | 2.15 | 4.5 | 2.21 | 3.44 | 0.23 | 4.92 | 1.72 | 0.79 | 2.15 | 5.14 | 5.49 | 3.7 | 3.56 |
| COc1ccc(-c2nn3ncccc3c2-c2ccnc(Nc3cccc(C(F)(F)F)c3)n2)cc1 | 0.95 | 2.09 | 1.66 | -0.34 | 1.16 | 1.77 | 0.78 | 2.36 | 2.7 | 1.41 | 3.78 | 0.13 | -1.85 | 0.75 | 1.33 | 3.29 | 8.16 | 6.52 | 5.12 | 0.87 |
| Cc1ccc(NC(=O)CC2CC2)cc1-c1ccc(C(=O)NCC2CC2)cc1 | 1.83 | 0.93 | 3.49 | 0.61 | 1.49 | 2.06 | 2.68 | 2.32 | 2.3 | 1.75 | 3.08 | -0.11 | 1.56 | 2.64 | 4.19 | 3.4 | 3.8 | 2.01 | 3.96 | 5.26 |
| COc1cc(/C=N/Nc2ncnc3c2cnn3C(C)C)ccc1O | 31.6 | 1.4 | 8.18 | 0.35 | 7.69 | 1.46 | 5.67 | 6.47 | 37.4 | 4.9 | 32.9 | 0.71 | 16.1 | 1.74 | 19.6 | 2.63 | 3.44 | 1.48 | 2.57 | 1.63 |
| COc1cccc(-n2ncc3c(N/N=C/c4ccc(C)cc4)ncnc32)c1 | 1.46 | 5.94 | 16.5 | 3.97 | 11.3 | 5.76 | 13.6 | 19.4 | 55.6 | 13.1 | 47 | 1.58 | 13.3 | 3.16 | 11.4 | 8.36 | 11.6 | 6.17 | 7.67 | 4.71 |
| COc1cc2ncn(-c3cc(OCc4ccccc4S(C)(=O)=O)c(C#N)s3)c2cc1OC | 3.74 | 6.14 | 19.3 | 2.5 | 13.9 | 2.4 | 4.87 | 4.96 | 11.3 | 4.26 | 8.83 | 2.2 | 28 | 52.5 | 79 | 2.5 | 6.08 | 1.98 | 5.43 | 3.11 |
| Nc1nccc(-c2c(-c3ccc(F)cc3)nn3cc(C(F)(F)F)ccc23)n1 | 0.23 | 0.54 | 16.4 | -1.44 | 0.98 | 0.12 | -1.97 | -1.1 | -0.65 | -1.01 | -1.01 | -6.6 | -1.23 | -0.17 | 0.63 | 2.4 | 4.47 | -0.05 | 0.2 | 3.72 |
| C[C@@H](Oc1cc(-n2cnc3ccc(OC[C@@H](O)CO)cc32)sc1C(N)=O)c1ccccc1Cl | 1.12 | 0.12 | 3.71 | 1.13 | 2.69 | -1.33 | 1.61 | 0.1 | 3.84 | 0.42 | 4.23 | -0.81 | 4.78 | 1.18 | 9.28 | -0.38 | -0.96 | -3.13 | -1.64 | -0.87 |
| Nc1nccc(C#Cc2cncnc2Nc2ccc(OCc3cccc(F)c3)c(Cl)c2)n1 | 3.1 | 3.44 | 10.8 | 1.71 | 4.87 | 3.08 | 4.89 | 4.01 | 14.3 | 2.94 | 10.5 | -0.05 | 6.94 | 4.23 | 8.43 | 3.97 | 4.23 | 3.54 | 4.87 | 1.83 |
| Cc1ccc2c(-c3ccnc(Nc4cccc(C(F)(F)F)c4)n3)c(-c3ccccc3)nn2n1 | 2.3 | 3.65 | 2.62 | 1.3 | 2.46 | 4.31 | 5.83 | 22.6 | 68.5 | 35.7 | 76 | 0.33 | 3.87 | 1.36 | 13.5 | 30.1 | 82.2 | 6.13 | 9.3 | 5.72 |
